Measurements as given in PubChem BioAssay (Tox21).
Inconclusive results are not listed. Active and inactive are the calls of the source. Unless noted, calls come from the whole dose curve; as a rule, active = well fitted curve in the direction sought with a large enough effect in the repeat runs; inconclusive = weak or mixed curves; inactive = no such curve, though single readings can be large; an effect the other way counts as inactive or inconclusive.

Assays:
[1] = target: Thyrotropin receptor (Homo sapiens) (UniProt P16473); assay: qHTS assay to identify small molecule antagonists of the thyroid stimulating hormone receptor (TSHR) signaling pathway (AID 1259385; calls by dose curve; note: nearly all actives have a fitted effect of over 20% in size)
In short: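 TSHR-HEK293 cells were plated and held 18 h at 37C/5% CO2, then given compound plus Ro20-1724 and stimulated with TSH at 1.5 ng/mL final. After 30 min at room temperature, cAMP was detected with cAMP-d2/anti-cAMP-cryptate (1 h) by fluorescence.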

[2] = qHTS assay to identify small molecule agonists of the estrogen receptor alpha (ER-alpha) signaling pathway in the presence of an antagonist - cell viability counter screen (AID 1259386);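 note: series mostly up to about 92 µM; cells exposed to compounds for 22 h at 37 °C before the viability read; nearly all actives have a fitted effect of over 30% in size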
In short: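 Cell viability in VM7Luc4E2 cells (endogenous full-length ER-alpha) measured by CellTiter-Fluor fluorescence in the same wells as the luciferase screen. Cells pre-cultured 5 days in charcoal-stripped serum, then treated 22 h with compounds at 15 concentrations plus 10.0nM ICI-182,780.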

[3] = target: Progesterone receptor (Homo sapiens) (UniProt P06401); assay: qHTS assay to identify small molecule agonists of the progesterone receptor (PR) signaling pathway (AID 1346784; calls by dose curve; note: nearly all actives have a fitted effect of over 30% in size)
In short: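 PR-UAS-bla HEK 293T cells (beta-lactamase reporter under UAS) in 2% charcoal-stripped FBS, dosed with 23 nL compound after 6 hr, incubated 16hr at 37C. LiveBLAzer B/G FRET substrate added, fluorescence read after 2 hours.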

[4] = target: Progesterone receptor (Homo sapiens) (UniProt P06401); assay: qHTS assay to identify small molecule antagonists of the progesterone receptor (PR) signaling pathway (AID 1346795; active = well fitted inhibition curve with a large enough effect in the signal ratio in the repeat runs, not every such curve was filed as active; the % refers to the signal ratio)
In short: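 PR-UAS-bla HEK293T cells with beta-lactamase reporter under UAS control, in 2% charcoal-stripped FBS, treated with compounds plus 1 nM promegestone (R5020, final) for 16 hr at 37C. Read-out: FRET beta-lactamase substrate fluorescence after 2 hr at room temperature.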

[5] = qHTS assay to identify small molecule antagonists of the progesterone receptor (PR) signaling pathway - cell viability counter screen (AID 1346798); note: series mostly up to about 92 µM; nearly all actives have a fitted effect of over 50% in size
In short: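 PR-UAS-bla HEK293T cells, 3,000/well in 2% charcoal-stripped FBS medium, dosed with compounds plus R5020 agonist and incubated 16 h at 37C. Viability then measured in the same wells by CellTiter-Glo luminescence after 30 min at RT.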

[6] = qHTS assay to identify small molecule agonists of the progesterone receptor (PR) signaling pathway - cell viability counter screen (AID 1346799; calls by dose curve; note: nearly all actives have a fitted effect of over 45% in size)
In short: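 Counter screen in the PR-UAS-bla HEK293T wells (2% charcoal-stripped FBS, 16 h compound exposure at 37 C) after the bla read. CellTiter-Glo added, 30 min at room temperature, luminescence read as cell viability.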

[7] = qHTS assay to identify small molecule antagonists of the TGF-beta/Smad signaling pathway - cell viability counter screen (AID 1346824); note: nearly all actives have a fitted effect of over 50% in size
In short: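 SBE-bla HEK 293T cells were plated overnight at 37 C, then given compounds in DMSO plus TGF-beta1 (added as 0.25 ng/mL solution) for 5 hr. After the bla read, CellTiter-Glo was added to the same wells and luminescence read after 30 min at room temperature.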

[8] = qHTS assay to identify small molecule agonists of the TGF-beta/Smad signaling pathway - cell viability counter screen (AID 1346829); note: top concentration of the series differs between compounds; nearly all actives have a fitted effect of over 45% in size
In short: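 Compound-treated SBE-bla HEK 293T cells (5 hr, 37 C) were assessed for viability with CellTiter-Glo in parallel with the reporter read.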

[9] = qHTS assay to identify small molecule agonists of the TGF-beta/Smad signaling pathway (AID 1346859; active = well fitted activation curve with a large enough effect in the signal ratio in the repeat runs, not every such curve was filed as active; the % refers to the signal ratio; note: series mostly up to about 77 µM)
In short: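 SBE-bla HEK293T cells plated overnight, then compound exposure for 5 h at 37 C. Beta-lactamase reporter read with LiveBLAzer B/G FRET substrate after 2 h at room temperature, fluorescence at 405 nm excitation, 460/530 nm emission.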

[10] = Human pregnane X receptor (PXR) small molecule agonists, qHTS cell viability counter screen (AID 1346977); note: nearly all actives have a fitted effect of over 50% in size
In short: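 PXR-Luc HepG2 cells (2,000/well, 5% charcoal-stripped FBS) preincubated 5 hr, then exposed to compounds 24 hr at 37 C. Viability read in the same wells by CellTiter-Fluor fluorescence, reagent added at 23 hr, 1 hr incubation.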

[11] = Caspase-3/7 induction in HepG2 cells by small molecules, qHTS assay (AID 1346978); note: nearly all actives have a fitted effect of over 15% in size
In short: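 Wild-type HepG2 cells (2,000/well) were settled 5 h at 37 C, 5% CO2, then exposed to compounds in DMSO for 17 h. Caspase-3/7 activity was read by luminescence 30 min after adding Caspase-Glo 3/7 reagent at room temperature.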

[12] = Caspase-3/7 induction in CHO-K1 cells by small molecules, qHTS assay (AID 1346980); note: nearly all actives have a fitted effect of over 15% in size
In short: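 Wild-type cells were seeded at 1,500 per well and settled 5 hr at 37 C, 5% CO2, then exposed to DMSO-dissolved compounds for 17 hr. Caspase-Glo 3/7 reagent was added, and luminescence was read after 30min at room temperature.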

[13] = Caspase-3/7 induction in HepG2 cells by small molecules, qHTS cell viability counter screen (AID 1346981); note: series mostly up to about 92 µM; nearly all actives have a fitted effect of over 30% in size
In short: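 Wild-type HepG2 cells, 2,000/well, settled 5 hr at 37 C, 5% CO2 before compound addition. Viability read by CellTiter-Fluor fluorescence, reagent added after 16 hr compound exposure, then 1 hr at 37C, in the same wells as the caspase read.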

[14] = target: Nuclear receptor subfamily 1 group I member 2 (Homo sapiens) (UniProt O75469); assay: Human pregnane X receptor (PXR) small molecule agonists, qHTS assay (AID 1346982); note: nearly all actives have a fitted effect of over 35% in size
In short: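 PXR-Luc HepG2 reporter cells (CYP3A4-driven luciferase) in 5% charcoal-stripped FBS medium, plated 5 h before compound addition, then treated 24 h at 37C. Luciferase read by ONE-Glo luminescence after 30 min at room temperature.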

[15] = target: Nuclear receptor subfamily 1 group I member 2 (Rattus norvegicus) (UniProt Q9R1A7); assay: Rat pregnane X receptor (rPXR) activation by small molecules, qHTS assay (AID 1346983); settings: rPXR luciferase reporter cells, One-Glo luminescence, 24 h; max activation: hits give high values; note: nearly all actives have a fitted effect of over 20% in size
In short: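 Cell-based rPXR luciferase reporter assay, 2,000 cells per well, rested 5hr at 37 C before compound addition in DMSO, then 24 hr at 37 C. One-Glo reagent was added and luminescence read after 30 min at room temperature.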

[16] = target: Nuclear receptor subfamily 1 group I member 2 (Homo sapiens) (UniProt O75469); assay: CYP3A4 induction through human pregnane X receptor (PXR) by small molecules, qHTS assay (AID 1346984); note: nearly all actives have a fitted effect of over 40% in size
In short: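 DPX-2 HepG2 cells carrying a PXR response element and CYP3A4-promoter luciferase construct, treated with compounds 24 hr at 37C. Then P450-Glo CYP3A4 Luciferin-IPA substrate (3uM final) for 3 hr at 37C, One-Glo added, luminescence read.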

[17] = target: Nuclear receptor subfamily 1 group I member 2 (Homo sapiens) (UniProt O75469); assay: Human pregnane X receptor (PXR) activation by small molecules, qHTS assay (AID 1346985); note: nearly all actives have a fitted effect of over 40% in size; note: potency is the fitted concentration of half-maximal effect
In short: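 DPX-2 cells (HepG2 co-transfected with a PXR response element and a CYP3A4-promoter luciferase construct) were seeded at 2,000 per well, rested 5 hr at 37C, then exposed to DMSO-dissolved compounds for 24 hr. Activation was read as luciferase luminescence.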

[18] = Caspase-3/7 induction in CHO-K1 cells by small molecules, qHTS cell viability counter screen (AID 1346979); note: nearly all actives have a fitted effect of over 35% in size
In short: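 Wild-type CHO-K1 cells (1,500/well) treated with compound after 5 h plating; after 16 h at 37C, viability read as CellTiter-Fluor fluorescence following 1 h reagent incubation, in the same wells as the caspase read.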

[19] = target: Thyrotropin-releasing hormone receptor (Homo sapiens) (UniProt P34981); assay: qHTS assay to identify small molecule antagonists of the thyrotropin-releasing hormone receptor (TRHR) signaling pathway (AID 1346877; active = well fitted inhibition curve with a large enough effect in the repeat runs, not every such curve was filed as active; note: series mostly up to about 51 µM)
In short: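 TRHR-expressing HEK293 cells loaded with calcium dye for 2 h at 37 C; compounds pre-incubated 5 min at room temperature before TRH challenge at 1 nM final. Intracellular calcium fluorescence read kinetically for 3 min; 15 concentrations in triplicate.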

[20] = target: Thyrotropin-releasing hormone receptor (Homo sapiens) (UniProt P34981); assay: qHTS assay to identify small molecule agonists of the thyrotropin-releasing hormone receptor (TRHR) signaling pathway (AID 1346891; calls by dose curve; note: series mostly up to about 58 µM)
In short: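 HEK293 cells expressing TRHR plated 18 h at 37 C/5% CO2, calcium dye-loaded 2 h at 37 C, then compound added (agonist mode); kinetic calcium fluorescence read 3 min at 1 s intervals; 15 concentrations in triplicate.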
% is set by controls: 0 for no effect and ±100 for the full control effect.

Sequence of Thyrotropin receptor (Homo sapiens) (P16473 whole entry, looked up): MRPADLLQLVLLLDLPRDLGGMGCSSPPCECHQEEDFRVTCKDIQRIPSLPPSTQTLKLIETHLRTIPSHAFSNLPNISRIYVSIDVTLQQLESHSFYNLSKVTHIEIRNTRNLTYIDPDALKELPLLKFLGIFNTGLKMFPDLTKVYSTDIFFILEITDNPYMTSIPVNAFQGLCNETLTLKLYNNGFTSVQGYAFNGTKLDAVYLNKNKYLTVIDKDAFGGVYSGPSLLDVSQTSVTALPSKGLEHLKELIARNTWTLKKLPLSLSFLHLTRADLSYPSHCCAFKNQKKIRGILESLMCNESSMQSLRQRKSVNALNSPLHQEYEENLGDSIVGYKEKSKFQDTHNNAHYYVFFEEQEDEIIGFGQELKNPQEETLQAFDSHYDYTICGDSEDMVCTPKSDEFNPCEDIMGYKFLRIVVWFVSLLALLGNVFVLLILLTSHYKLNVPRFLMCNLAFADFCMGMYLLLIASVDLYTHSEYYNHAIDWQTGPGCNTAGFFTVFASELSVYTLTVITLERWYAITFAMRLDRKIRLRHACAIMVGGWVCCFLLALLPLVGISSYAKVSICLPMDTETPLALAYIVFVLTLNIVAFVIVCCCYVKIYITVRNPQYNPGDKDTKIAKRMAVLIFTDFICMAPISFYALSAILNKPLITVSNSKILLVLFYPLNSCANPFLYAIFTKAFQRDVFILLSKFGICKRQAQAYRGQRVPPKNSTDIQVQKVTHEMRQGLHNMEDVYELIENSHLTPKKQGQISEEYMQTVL
Sequence of Progesterone receptor (Homo sapiens) (P06401 whole entry, looked up): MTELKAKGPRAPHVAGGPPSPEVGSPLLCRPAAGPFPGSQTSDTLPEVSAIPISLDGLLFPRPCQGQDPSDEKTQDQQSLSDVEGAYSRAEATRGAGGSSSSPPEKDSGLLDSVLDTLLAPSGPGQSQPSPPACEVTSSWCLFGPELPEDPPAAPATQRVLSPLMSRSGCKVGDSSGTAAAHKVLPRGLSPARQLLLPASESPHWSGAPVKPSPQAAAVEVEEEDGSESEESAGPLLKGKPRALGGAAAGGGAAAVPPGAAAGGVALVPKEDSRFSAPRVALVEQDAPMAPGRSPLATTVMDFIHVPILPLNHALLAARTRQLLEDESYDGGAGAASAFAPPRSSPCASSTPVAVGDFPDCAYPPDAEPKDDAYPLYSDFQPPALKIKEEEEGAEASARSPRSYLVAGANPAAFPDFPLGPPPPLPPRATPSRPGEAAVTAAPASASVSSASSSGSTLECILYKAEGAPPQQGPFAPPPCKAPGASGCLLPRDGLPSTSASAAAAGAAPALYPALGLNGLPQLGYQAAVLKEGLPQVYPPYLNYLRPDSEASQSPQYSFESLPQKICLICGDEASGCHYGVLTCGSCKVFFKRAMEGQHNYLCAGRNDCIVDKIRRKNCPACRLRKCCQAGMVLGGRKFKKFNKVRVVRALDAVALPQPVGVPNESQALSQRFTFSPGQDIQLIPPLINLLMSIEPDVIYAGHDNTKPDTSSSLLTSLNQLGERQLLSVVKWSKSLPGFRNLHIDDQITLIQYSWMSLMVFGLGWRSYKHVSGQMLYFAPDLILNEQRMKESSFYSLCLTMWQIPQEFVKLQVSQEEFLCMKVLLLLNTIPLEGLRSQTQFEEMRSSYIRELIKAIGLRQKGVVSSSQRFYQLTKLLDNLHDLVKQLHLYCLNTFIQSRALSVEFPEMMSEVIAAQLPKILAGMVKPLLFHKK
Sequence of Nuclear receptor subfamily 1 group I member 2 (Homo sapiens) (O75469 whole entry, looked up): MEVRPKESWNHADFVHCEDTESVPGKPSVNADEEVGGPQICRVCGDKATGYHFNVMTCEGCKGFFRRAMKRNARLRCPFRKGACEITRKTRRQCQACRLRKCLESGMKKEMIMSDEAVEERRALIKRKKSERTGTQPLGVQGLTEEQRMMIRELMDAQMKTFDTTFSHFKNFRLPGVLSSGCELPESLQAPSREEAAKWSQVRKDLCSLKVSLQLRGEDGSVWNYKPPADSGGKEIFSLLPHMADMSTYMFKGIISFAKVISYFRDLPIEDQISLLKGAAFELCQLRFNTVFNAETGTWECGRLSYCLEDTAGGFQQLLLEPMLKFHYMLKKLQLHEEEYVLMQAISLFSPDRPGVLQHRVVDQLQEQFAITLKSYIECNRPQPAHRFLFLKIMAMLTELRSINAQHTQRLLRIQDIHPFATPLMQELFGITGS
Sequence of Nuclear receptor subfamily 1 group I member 2 (Rattus norvegicus) (Q9R1A7 whole entry, looked up): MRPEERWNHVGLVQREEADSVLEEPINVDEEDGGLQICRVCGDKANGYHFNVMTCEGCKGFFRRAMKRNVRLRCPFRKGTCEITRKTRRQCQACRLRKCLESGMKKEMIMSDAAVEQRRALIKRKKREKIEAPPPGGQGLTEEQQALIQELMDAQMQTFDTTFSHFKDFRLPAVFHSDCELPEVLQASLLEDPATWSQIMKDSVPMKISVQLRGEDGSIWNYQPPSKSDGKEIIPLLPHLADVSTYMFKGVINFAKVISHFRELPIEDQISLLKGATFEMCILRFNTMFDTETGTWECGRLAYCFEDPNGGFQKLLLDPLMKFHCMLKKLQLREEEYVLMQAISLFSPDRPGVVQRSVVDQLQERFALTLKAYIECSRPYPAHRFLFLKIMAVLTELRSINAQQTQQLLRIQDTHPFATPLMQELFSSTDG
Sequence of Thyrotropin-releasing hormone receptor (Homo sapiens) (P34981 whole entry, looked up): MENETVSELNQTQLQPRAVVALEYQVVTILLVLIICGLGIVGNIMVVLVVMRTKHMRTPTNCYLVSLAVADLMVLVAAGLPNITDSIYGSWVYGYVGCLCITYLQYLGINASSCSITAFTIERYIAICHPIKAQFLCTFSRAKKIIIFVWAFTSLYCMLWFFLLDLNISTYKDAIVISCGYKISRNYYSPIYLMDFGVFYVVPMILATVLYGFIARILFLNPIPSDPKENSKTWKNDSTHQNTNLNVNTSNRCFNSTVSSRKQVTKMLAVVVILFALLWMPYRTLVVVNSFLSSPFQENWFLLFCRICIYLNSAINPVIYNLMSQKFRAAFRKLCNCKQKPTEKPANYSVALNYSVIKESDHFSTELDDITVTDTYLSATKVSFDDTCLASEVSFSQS

OCc1ccccn1
inactive: Potency [1] | outcome [2] | Potency [3] | Potency [4] | Potency [5] | Potency [6] | outcome [7] | outcome [8] | outcome [9] | Potency [10] | outcome [11] | outcome [12] | outcome [13] | Potency [14] | max activation [15] -1.13% | Potency [16] | Potency [17]

CCCCCCCCN(C)CCCCCCCC
inactive: Potency [1] | outcome [2] | Potency [3] | Potency [4] | Potency [5] | Potency [6] | outcome [7] | outcome [8] | outcome [9] | Potency [10] | outcome [11] | outcome [12] | outcome [13] | Potency [14]

Oc1cc(O)c2c(c1)O[C@H](c1ccc(O)c(O)c1)[C@H](O)C2
inactive: Potency [1] | outcome [2] | Potency [3] | Potency [4] | Potency [5] | Potency [6] | outcome [7] | outcome [8] | outcome [9] | outcome [11] | Potency [18] | outcome [12] | Potency [14]

COC(=O)[C@H]1[C@H]2C[C@@H]3c4[nH]c5cc(OC)ccc5c4CCN3C[C@H]2C[C@@H](OC(=O)COc2ccc(OC)cc2)[C@@H]1OC
inactive: Potency [1] | outcome [2] | Potency [3] | Potency [4] | Potency [5] | Potency [6] | outcome [7] | outcome [8] | outcome [19] | outcome [20] | Potency [10] | outcome [11] | Potency [18] | outcome [12] | outcome [13] | Potency [14] | max activation [15] -1.88% | Potency [16]
active: Potency [17] 10 µM

CC1(C)SC(C)(C)SC(C)(C)S1
inactive: Potency [1] | outcome [2] | Potency [3] | Potency [4] | Potency [5] | Potency [6] | outcome [7] | outcome [8] | outcome [9] | Potency [10] | outcome [11] | Potency [18] | outcome [12] | outcome [13] | Potency [14]

Cc1cc(C)cc(OCC2CNC(=O)O2)c1 (centres undefined)
inactive: Potency [1] | outcome [2] | Potency [3] | Potency [4] | Potency [5] | Potency [6] | outcome [7] | outcome [8] | outcome [9] | Potency [10] | outcome [11] | Potency [18] | outcome [12] | outcome [13] | Potency [14] | max activation [15] -2.51% | Potency [16] | Potency [17]

CCCC=O
inactive: Potency [1] | outcome [2] | Potency [3] | Potency [4] | Potency [5] | Potency [6] | outcome [7] | outcome [8] | outcome [9] | Potency [10] | outcome [11] | Potency [18] | outcome [12] | outcome [13] | Potency [14]

CCCCCOC(=O)Nc1nc(=O)n([C@@H]2O[C@H](C)[C@@H](O)[C@H]2O)cc1F
inactive: Potency [1] | outcome [2] | Potency [3] | Potency [4] | Potency [5] | Potency [6] | outcome [7] | outcome [8] | outcome [9] | Potency [10] | outcome [11] | Potency [18] | outcome [12] | outcome [13] | Potency [14] | max activation [15] -1.91% | Potency [16] | Potency [17]
